40 molecules from PubChem BioAssay (NCI) can be followed below.

Each structure is given as a SMILES string. Compounds without any hit were thinned out: in the full panel of roughly 79,000, 15% have a hit. Calls of active or inactive are those of the source. Rule as the data show it: active = growth inhibition above about 70%; inactive = the rest. Where a SMILES comes first, the peptide text is derived from it. Bridges are numbered along the chain shown (N, C = ends). [ ]: non-standard residue; d: D form. The star is where a group is joined. Myristoyl = CCCCCCCCCCCCCC(=O)*; PhAc = O=C(Cc1ccccc1)*

The experiment is described as follows: NCI Yeast Anticancer Drug Screen. Data for the bub3 strain (AID 167). The note with it: S. cerevisiae bub3 mutant strain, at 50.0 µM, hits give high values. The essentials: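 Steps: expose the mutant yeast strain to compound; grow alongside vehicle-treated cultures; measure growth; express inhibition against the vehicle cultures.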
With `CC(/C=N/NC1=NCCCCN1)=N\NC1=NCCCCN1`, the growth inhibition is -10.6% (inactive).
Next, `O=C1C(Cl)=C(Cl)C(=O)N1c1ccccc1Cl`: 34.7% (inactive); `O=C(O)CNCc1ccccc1`: 16.4% (inactive).
Next, `CCSC(N)=Nc1ccccc1` (tested in a mixture with another compound): 12.1% (inactive); `O=C(O)CCC1(c2ccccc2)CCCCC1`: 47.7% (inactive).
To `CCOC(=O)c1nc2ccc(OC)cc2c2c1Cc1ccccc1-2` belongs 0.55% (inactive); to `CC(=O)c1sc(-c2nc(C)c(C(=O)/C=C\c3ccc(/C=C\C(=O)c4sc(-c5nc(C)c(C(C)=O)s5)nc4C)cc3)s2)nc1C`, 3.95% (inactive).
`CCOC(=O)CC1C(O)C(=O)N(C)C1c1ccccc1` (stereo not given): the growth inhibition was 9% (inactive).
To `O=C([O-])[C+](C=Cc1cccc2ccccc12)C(=O)O` belongs 3.35% (inactive); to `Br/C=C\Br`, -12.8% (inactive).
Next, `COc1ccc2c(c1)CCC1C2CCC2(C)C(=O)C(n3cnc4c(=S)nc[nH]c43)CC12` (stereo not given): 14.2% (inactive); `COc1cc([N+](=O)[O-])ccc1N=Cc1cccs1`: 18.3% (inactive); `C=CCSc1nc2c(=O)n(C)c(=O)n(C)c2n1C`: -6.8% (inactive).
To `c1ccc(C[P+]2(c3ccccc3)c3ccccc3-c3ccccc32)cc1` belongs -6.6% (inactive); to `O=c1[nH]ncc(N/N=C(/C=C/c2ccc(C/C(=N/Nc3cn[nH]c(=O)c3Cl)c3ccccc3)cc2)c2ccccc2)c1Cl`, 9.65% (inactive).
Consider `Cc1cccc(CC(CC(=O)O)C(=O)O)c1` (stereo not given), for which the growth inhibition is -2.45% (inactive).
In the case of `O=C1NC(=NC2CCCCC2)C2(CCN(CCCC3(c4ccc(F)cc4)OCCO3)CC2)N1c1ccccc1`, the growth inhibition is -5% (inactive).
To `Cc1ccc(/C=C/C(=O)c2c([O-])on[n+]2-c2ccccc2)cc1` belongs 5% (inactive).
To `CC(C)(C)NC(=O)c1cccc(C(=O)NC(C)(C)C)n1` belongs -13.3% (inactive).
Next, `C=CCC(C(=C)C)(C(=O)OCC)C(=O)OCC`: -25.4% (inactive).
Take `CC(=O)OCC(=O)C1(O)C(C)CC2C3CCC4CC(=O)CCC4(C)C3=CCC21C` (stereo not given): the growth inhibition is 26.1% (inactive).
Next, `CS(=O)(=O)OCCn1cnc2nc(NC(=O)c3ccccc3)[nH]c(=O)c21`: -19.2% (inactive).
Next, `OCc1nnn2c1CCC2`: 10.4% (inactive); `O=S(=O)(c1ccccc1)N1CCCN(S(=O)(=O)c2ccccc2)CC1`: 3.35% (inactive); `CSc1cccc(NC(=O)/C=C/C(=O)O)c1`: 6.65% (inactive).
Regarding `CCCCCCCCCCCCCC(=O)NCC(=O)NC(CO)C(=O)NC(CO)C(=O)NC(CCCCN)C(=O)NC(CO)C(=O)NC(CCCCN)C(=O)N1CCCC1C(=O)NC(CCCCN)C(=O)NC(CC(=O)O)C(N)=O` (stereo not given) (Myristoyl-GSSKSKPKD-NH2; configuration not given here), the growth inhibition was 10.3% (inactive).
Next, `COc1ccc(C2OC(C)C(C)O2)cc1` (stereo not given): -8.35% (inactive); `O=C(O)c1ccc(C(=O)c2ccccc2C(=O)O)cc1C(=O)O`: -23.1% (inactive); `O=C(Cc1ccccc1)N[C@@H]1COC(=O)[C@@H]2CCCN2C(=O)[C@@H]2CCCN2C1=O` (PhAc-[dS]-Pro-Pro; ester 1-C): -1.7% (inactive).
To `c1ccc(Cc2nnc3n2CCC(c2ccccc2)S3)cc1` (stereo not given) belongs 5.05% (inactive).
To `N#CC1CC2c3ccccc3C1([N+](=O)[O-])c1ccccc12` (stereo not given) belongs 45% (inactive); to `COc1ccc(S(=O)Cc2cc(OC)c(OC)c(OC)c2)cc1` (stereo not given), -14.3% (inactive).
Regarding `CC(C)(C)NC(=S)N/N=C/c1ccccn1`, the growth inhibition is 89.7% (active).
As to `c1ccc(C(c2ccccc2)[n+]2ccccc2)cc1`, the growth inhibition is -5.5% (inactive).
Next, `COc1ccc2[nH]cc(C=O)c2c1`: -2.1% (inactive); `CSc1nc(N)n2nc(C)cc2n1`: 33.3% (inactive).
Next, `O=C(O)c1c(Br)c(Br)c(Br)c(Br)c1C(=O)Nc1ccccc1F`: 4% (inactive).
As for `CCOC(=O)C(/C=N/C(=S)Nc1c(C)cccc1C)=C(/O)c1ccccc1`, the growth inhibition was -21.2% (inactive).
To `Cc1ccc(NC(=O)CSc2nnc(Cc3ccccc3)o2)cc1` belongs -3.65% (inactive); to `CC(=O)Nc1ccc(Cc2ccc3[nH]c(=O)cc(C)c3c2)cc1`, -30.1% (inactive).
